The test concerns Trichoderma virens ATCC 9645. The test can be described thus: growth yield (OD600) relative to untreated control; higher = less growth inhibition. As to conditions: compound concentration: 100 uM. The method in brief: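 Trichoderma virens ATCC 9645 spores, from potato dextrose agar plates grown for 7 days, were brought to 15,000 spores ml^−1 in potato dextrose broth and dispensed as 100 μl aliquots into 96-well plates. Each aliquot received library compounds at 100 μM final, with or without a biocide at 200 ng ml^−1, before growth at 30 °C and OD600 readings on a BioTek EL800 at 40 h and 72 h. Growth is expressed relative to the control containing neither agent and represents means of duplicate screens.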

Where a name gives a salt, the structure may show the parent alone. ± gives the standard error. In all, about 1,300 compounds went through this assay and about 75 (6%) showed an effect of 50% or more. The entries come from a sample that favours strong results as a whole.

With `CC1(C)O[C@@H]2C[C@H]3[C@@H]4C[C@H](F)C5=CC(=O)C=C[C@]5(C)[C@H]4[C@@H](O)C[C@]3(C)[C@]2(C(=O)CO)O1` [Flunisolide], the growth yield came out at 100.5 ± 0.48% (40 h) and 96.5 ± 1.3% (72 h).
Regarding `Cc1ccc2c(c1)c1c3n2CCNC3CCC1` (stereo not drawn) [Pirlindole mesylate], the growth yield by setting is: (40 h) 101 ± 1.1%; (72 h) 104 ± 2.5%.
For the compound `CO[C@H]1C[C@H](O[C@H]2[C@H](C)[C@@H](O[C@@H]3O[C@H](C)C[C@H](N(C)C)[C@H]3OC(C)=O)[C@@H](C)C[C@@]3(CO3)C(=O)[C@H](C)[C@@H](OC(C)=O)[C@@H](C)[C@@H](C)OC(=O)[C@@H]2C)O[C@@H](C)[C@@H]1OC(C)=O` [Troleandomycin], the growth yield turned out to be 100.5 ± 0.79% (40 h) and 98.4 ± 1.3% (72 h).
For `CN1CCN(CCCN2c3ccccc3Sc3ccc(Cl)cc32)CC1` [Prochlorperazine dimaleate], the growth yield reads like this: (40 h) 31 ± 8.7%; (72 h) 108 ± 2.4%.
The corresponding values for `O=C(O)C[C@H](O)C[C@H](O)/C=C/c1c(C2CC2)nc2ccccc2c1-c1ccc(F)cc1` [Pitavastatin calcium] are 4.13% and 2.94%.
As to `N=C(N=C(N)N)N1CCOCC1` [Moroxidine hydrochloride], the growth yield (40 h) is 106 ± 4.3% and the growth yield (72 h) was determined as 104 ± 1.9%.
The corresponding values for `O=C1CN(/N=C/c2ccc(-c3ccc([N+](=O)[O-])cc3)o2)C(=O)N1` [Dantrolene sodium salt] are 93.4 ± 2.2% and 99.7 ± 1.4%.
The corresponding values for `Cc1cc(C2CCCCC2)n(O)c(=O)c1` [Ciclopirox ethanolamine] are 1.27 ± 1.3% and 1.15 ± 1.1%.
The corresponding values for `O=C1NCCN1CCN1CCC(c2cn(-c3ccc(F)cc3)c3ccc(Cl)cc23)CC1` [Sertindole] are 34.5 ± 20% and 111 ± 2.4%.
Consider `Clc1ccc(CCC(Cn2ccnc2)Sc2c(Cl)cccc2Cl)cc1` (stereo not drawn) [Butoconazole nitrate], for which the growth yield (40 h) was 3.49% and the growth yield (72 h) turned out to be 2.31%.
The corresponding values for `Oc1ccc(OCc2ccccc2)cc1` [Monobenzone] are 48.6 ± 0.64% and 53.3 ± 1.7%.
The corresponding values for `Clc1ccc(C(Cn2ccnc2)OCc2c(Cl)cccc2Cl)c(Cl)c1` (stereo not drawn) [Isoconazole] are 2.06 ± 1.4% and 1.68 ± 1.1%.
The corresponding values for `Cc1ncc([N+](=O)[O-])n1CC(O)CCl` (stereo not drawn) [Ornidazole] are 99.8 ± 2.9% and 103 ± 2.3%.
`N=C(N)N/N=C/c1c(Cl)cccc1Cl` [Guanabenz acetate] returned a growth yield (40 h) of 91.5 ± 1.9% and a growth yield (72 h) of 90.7 ± 3.2%.
Take `CN(C)CCN1C(=O)c2ccccc2N(C)c2ccccc21` [Dibenzepine hydrochloride]: the growth yield runs as follows: (40 h) 101 ± 1.8%; (72 h) 105 ± 3%.
The corresponding values for `CC[C@H](C)C(=O)O[C@H]1CCC=C2C=C[C@H](C)[C@H](CC[C@@H]3C[C@@H](O)CC(=O)O3)[C@H]21` [Mevastatin] are 103 ± 7.6% and 96.2 ± 6.6%.
Consider `CN1CC2c3ccccc3Oc3ccc(Cl)cc3C2C1` (stereo not drawn) [Asenapine maleate], for which the growth yield runs as follows: (40 h) 100 ± 1.3%; (72 h) 106 ± 1.3%.
The corresponding values for `C=CCOC(Cn1ccnc1)c1ccc(Cl)cc1Cl` (stereo not drawn) [Enilconazole] are 3.49% and 3.04 ± 0.32%.
As for `CN(C)[C@@H]1C(O)=C(C(N)=O)C(=O)[C@@]2(O)C(O)=C3C(=O)c4c(O)cccc4[C@@](C)(O)[C@H]3C[C@@H]12` [Tetracycline hydrochloride], the growth yield (40 h) is 95.9% and the growth yield (72 h) stood at 76.2 ± 15%.
The corresponding values for `COc1ccc(C(Cl)=C(c2ccc(OC)cc2)c2ccc(OC)cc2)cc1` [Chlorotrianisene] are 101 ± 2.7% and 96.7 ± 1.5%.
The corresponding values for `O=c1[nH]c(=O)n([C@H]2C[C@H](O)[C@@H](CO)O2)cc1C(F)(F)F` [Trifluridine] are 109.9 ± 0.95% and 106 ± 1.1%.
The corresponding values for `CN(C)CCn1nnnc1SCC1=C(C(=O)O)N2C(=O)[C@@H](NC(=O)Cc3csc(N)n3)[C@H]2SC1` [Cefotiam hydrochloride] are 102 ± 1.4% and 102.2 ± 0.73%.
As to `COc1ccc(C[C@@H]2c3cc(OC)c(OC)cc3CC[N@+]2(C)CCC(=O)OCCCCCOC(=O)CC[N@@+]2(C)CCc3cc(OC)c(OC)cc3[C@H]2Cc2ccc(OC)c(OC)c2)cc1OC` [Cisatracurium besylate], the growth yield reads like this: (40 h) 95 ± 1.3%; (72 h) 94 ± 3.4%.
On to `CC(C)(O/N=C(\C(=O)N[C@@H]1C(=O)N2C(C(=O)[O-])=C(C[n+]3ccccc3)CS[C@H]12)c1csc(N)n1)C(=O)O` [Ceftazidime pentahydrate], for which the growth yield reads like this: (40 h) 102%; (72 h) 102 ± 1.1%.
The corresponding values for `Cc1onc(-c2ccccc2)c1C(=O)N[C@@H]1C(=O)N2[C@@H]1SC(C)(C)[C@@H]2C(=O)O` [Oxacillin sodium] are 111 ± 1.6% and 105 ± 1.4%.
The corresponding values for `CC(C)NCC(O)c1cc(O)cc(O)c1` (stereo not drawn) [Metaproterenol sulfate, orciprenaline sulfate] are 99.1 ± 1.6% and 99.95 ± 0.1%.
The corresponding values for `c1ccc(-c2ccc(C(c3ccccc3)n3ccnc3)cc2)cc1` (stereo not drawn) [Bifonazole] are 2.86 ± 1.9% and 1.99 ± 0.94%.
With `CN(C)[C@@H]1C(O)=C(C(N)=O)C(=O)[C@@]2(O)C(O)=C3C(=O)c4c(O)ccc(Cl)c4[C@@H](O)[C@H]3C[C@@H]12` [Demeclocycline hydrochloride], the growth yield by setting is: (40 h) 82.6 ± 3.2%; (72 h) 85.1 ± 5.6%.
As for `COc1c(O[C@@H]2O[C@H](CO)[C@@H](O)[C@H](O)[C@H]2O)cc2c(c1OC)-c1ccc(SC)c(=O)cc1[C@@H](NC(C)=O)CC2` [Thiocolchicoside], the growth yield runs as follows: (40 h) 101 ± 1.4%; (72 h) 103 ± 2.2%.
In turn, `CCC(C)n1ncn(-c2ccc(N3CCN(c4ccc(OCC5COC(Cn6cncn6)(c6ccc(Cl)cc6Cl)O5)cc4)CC3)cc2)c1=O` (stereo not drawn) [Itraconazole] returned a growth yield (40 h) of 4.77 ± 2.2% and a growth yield (72 h) of 13.2%.
The corresponding values for `CC[C@@H]([C@H](C)O)n1ncn(-c2ccc(N3CCN(c4ccc(OC[C@@H]5CO[C@@](Cn6cncn6)(c6ccc(F)cc6F)C5)cc4)CC3)cc2)c1=O` [Posaconazole] are 8.9 ± 8.9% and 5.77 ± 5.6%.
The corresponding values for `NS(=O)(=O)c1cc2c(cc1C(F)(F)F)NC(Cc1ccccc1)NS2(=O)=O` (stereo not drawn) [Bendroflumethiazide] are 106 ± 3.3% and 102 ± 3.4%.
The corresponding values for `Cc1noc(NS(=O)(=O)c2ccc(N)cc2)c1C` [Sulfisoxazole] are 87.4% and 96.2 ± 1.8%.
Consider `CCOC(=O)[C@H](CCc1ccccc1)N[C@H]1CCc2ccccc2N(CC(=O)O)C1=O` [Benazepril hydrochloride], for which the growth yield reads like this: (40 h) 104 ± 3.5%; (72 h) 105 ± 2.1%.
`CN(C)CCOC1=Cc2ccccc2Sc2ccc(Cl)cc21` [Zotepine] came in with a growth yield (40 h) of 89.7 ± 14% and a growth yield (72 h) of 114 ± 11%.
The corresponding values for `Nc1cc(N2CCCCC2)nc(N)[n+]1[O-]` [Minoxidil] are 104 ± 3.2% and 102 ± 1.3%.
The corresponding values for `Clc1ccc(COC(Cn2ccnc2)c2ccc(Cl)cc2Cl)cc1` (stereo not drawn) [Econazole nitrate] are 2.22 ± 0.64% and 1.78 ± 0.52%.
Consider `CC(=O)Nc1ccc(CC(=O)O)cc1` [Actarit], for which the growth yield by setting is: (40 h) 106 ± 5.4%; (72 h) 102 ± 3.4%.
Compound `C#C[C@]1(OC(C)=O)CC[C@H]2[C@@H]3CCC4=CC(=NO)CC[C@@H]4[C@H]3CC[C@@]21CC` (mixture of isomers) [Norgestimate] showed a growth yield (40 h) of 117 ± 3.3% and a growth yield (72 h) of 112 ± 3.9%.

These data come from the supplement of paper PMC8007513.
